# This is a sample that favours compounds with a hit; in the whole collection about 3.7% have one here.
# tim10-1 inh = tim10-1 yeast growth inhibition; inhibition, % at 20 µM; hit rate 2.2% among 330,000; AID 463190; S. cerevisiae tim10-1 ts strain growth, BacTiter-Glo, 24 h;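 active = inhibition of at least 40%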;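 also: mutant grown at 25 °C; 0% = DMSO wells with yeast and 100% = wells holding no yeast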
# PfHsp90 yeast 2 = growth inhibition of yeast expressing Plasmodium Hsp90; S. cerevisiae expressing PfHsp90, BacTiter-Glo ATP, 48 h; yeast lacking PDR1 and PDR3 efflux regulators; inhibition, % at 9.4 µM; hit rate 0.32% among 310,000; AID 504621;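 active = every replicate shows inhibition above about 80%, whatever the replicate mean, limit read from the data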;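 also: 0% = DMSO neutral controls and 100% = 20 µM radicicol positive controls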
# TIM10 inh = growth inhibitors of TIM10 yeast strain; S. cerevisiae TIM10 strain growth, BacTiter-Glo luminescence, 24 h; inhibition, % at 10 µM; hit rate 1.4% among 330,000;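 active = inhibition of 40% or more at the single tested concentration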;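 also: wild-type TIM10 isogenic control strain grown at permissive 25 °C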
# NLRP3 yeast inh = blocks the NALP3 inflammasome reconstituted in yeast | Yeast reconstituted NLRP3/ASC/caspase-1, beta-gal luminescence, 24 h | inhibition, % at 10 µM | hit rate 0.39% among 330,000 | AID 2825;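 active = inhibition of 50% or more; inactive = inhibition below 50%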;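 also: plate controls were induced DMSO wells for no effect and uninduced yeast grown without galactose for full effect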
# tim23-1 inh = growth inhibitors of tim23-1 mutant yeast; inhibition, % at 20 µM; S. cerevisiae tim23-1 growth, BacTiter-Glo luminescence, 24 h; hit rate 1.3% among 330,000;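 active = growth inhibition of the mutant yeast at or above 50%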;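 also: temperature-sensitive mutant grown at 25 °C; plate controls were DMSO-treated mutant yeast for no effect and medium wells lacking yeast for full effect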
# tim10-1 confirm = tim10-1 yeast growth inhibition, confirmed. hit rate 56% among 7,400. S. cerevisiae tim10-1 ts strain growth, BacTiter-Glo, 24 h. shares compounds with tim10-1 inh. inhibition, % at 20 µM;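 active = inhibition of yeast growth at or above a set limit in either of two repeat tests at 20 µM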;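 also: tim10-1 mutant grown at permissive 25 °C to find synthetic lethal compounds; 0% = DMSO yeast wells and 100% = medium wells without yeast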
# Numbers without * were called inactive; / = no result shown.
SMILES,tim10-1 inh,PfHsp90 yeast 2,TIM10 inh,NLRP3 yeast inh,tim23-1 inh,tim10-1 confirm
O=C(/C(N=Nc1cccc(C(F)(F)F)c1)=C(/O)c1cccs1)C(F)(F)F,40*,-6,0,9,41,31*
COc1ccc(-n2c(Cc3cccn3C)nnc2SCC(=O)Nc2ccc(Cl)cc2)cc1,42*,29,19,3,46,14
COc1cc(C2C3=C(COC3=O)Oc3cc4c(cc32)OCO4)cc(OC)c1OC(C)=O (stereo not given),/,-4,/,/,/,/
Cc1cccc(NC(=O)c2nc[nH]c2C(=O)NC2CCN(C(=O)OC(C)(C)C)CC2)c1,21,-51,29,-91,20,/
O=c1cc(C(F)(F)F)nc(SCc2cccc3ccccc23)[nH]1,40*,-14,-3,20,24,4
COC(=O)c1c(NC(NC(=O)C(C)C)C(Cl)(Cl)Cl)sc2c1CCC2 (stereo not given),44*,-31,24,0,25,24
O=C1C=C(O)c2cccc(O)c2C1=O,15,-5,6,10,4,/
CCCCS/C(=C(/C#N)C(N)=O)c1cc2c([nH]1)CCCC2,45*,/,30,20,44,38*
COCCC(=O)NC12CC3CC(CC(C3)C1)C2,1,/,-1,5,4,/
COc1ccccc1NC(=O)Oc1cccc(OC(=O)c2ccccc2)c1,22,11,6,-8,22,/
CCn1nc(NC(=O)c2ccccc2)c2cc3cccc(C)c3nc21,46*,-3,24,9,39,32*
COc1ccc(C(=O)Oc2cc(N)n(S(=O)(=O)c3ccc(C)cc3)n2)cc1,23,2,36,17,29,/
COc1ccc(NC(=O)c2ccccc2NS(=O)(=O)c2ccc(CNC(C)=O)cc2)c(OC)c1,7,2,3,22,14,/
Nc1nnc(-c2ccccc2)s1,92*,-1,5,10,21,8
O=C(NC1CCCCC1)c1ccc([N+](=O)[O-])o1,51*,1,14,5,42,36*
COc1cc(-c2cc(=O)c3c(O)c(OC)c(OC)cc3o2)cc(OC)c1O,42*,-14,23,7,34,18
O=C(NC(=S)Nc1ncc(Br)cc1Br)c1cncc(Br)c1,40*,6,34,13,36,22
CC(=O)N1CCN(c2nnc(-c3ccccc3)c3ccccc23)CC1,-46,19,-30,1,-58,/
O=C(CSc1nnc(CCc2ccccc2)n1-c1ccc(Cl)cc1)NCc1ccccc1,43*,3,16,14,1,12
CCCCN(C(=O)c1ccco1)C1CCS(=O)(=O)C1 (stereo not given),-13,/,-3,11,-6,/
COc1ccc(Cl)cc1NC(=O)CSc1nnc(COc2ccccc2)n1C,46*,-34,16,11,20,17
Cc1c(C(=O)NCC2COc3ccccc3O2)oc2ccc(S(=O)(=O)N3CCOCC3)cc12 (stereo not given),42*,/,27,14,17,21
Fc1cccc(NC(=S)NC2CCCCCCC2)c1,50*,0,32,20,46,27
c1ccc(-c2cnnc(-c3ccccn3)n2)cc1,-23,10,-35,14,-5,/
Cc1c(C=O)c(C=O)c(C)n1Cc1ccccc1,42*,-9,17,11,39,21
SMILES,tim10-1 inh,PfHsp90 yeast 2,TIM10 inh,NLRP3 yeast inh,tim23-1 inh,tim10-1 confirm
CC(C)(C)C(=O)NC(=S)NNC(=O)c1ccncc1,15,-28,6,24,-15,/
CC(C)N(C(=O)Cc1ccccc1[N+](=O)[O-])C(C)C,10,1,-1,-4,14,/
O=C(NC1CCCCC1)C(c1cccs1)N(Cc1cccs1)C(=O)c1cccs1 (stereo not given),45*,-10,27,-11,25,26*
COc1ccccc1N(CC(=O)NC(C)(C)C)S(=O)(=O)c1cccs1,30,22,19,3,19,/
Cc1ccc(C(c2nnnn2C2CCCCC2)N2CCc3ccccc32)cc1 (stereo not given),27,-13,24,-8,32,/
O=C(CC1C[C@H](C(=O)N2CCOCC2)[C@@]2(CCC3CCCC3)c3[nH]c4ccccc4c3CCN2C1=O)NCC12CC3CC(CC(C3)C1)C2 (stereo not given in full),9,-29,14,13,19,/
CCN(Cc1ccccc1)S(=O)(=O)c1ccc(C(=O)N(CCCN(C)C)c2nc3cc(C)cc(C)c3s2)cc1,52*,/,-1,23,25,-5
COc1ccc(N2C(=O)CC(Sc3n[nH]c(-c4cccc(C)c4)n3)C2=O)cc1 (stereo not given),36,/,21,15,15,/
O=C1C2C(c3ccccc3)CC=CC2[C@H](c2ccc3ccccc3c2)N1Cc1ccccc1 (stereo not given in full),46*,-12,3,6,7,38*
Cc1ccc(N(C)C(=O)CCS(=O)(=O)c2cc3c(cc2Cl)NC(=O)CO3)cc1,8,19,4,20,13,/
Cc1ccc(Cl)cc1N1CCN(C(=O)c2ccc(CS(=O)Cc3ccc(Cl)cc3)o2)CC1 (stereo not given),45*,2,2,1,3,-20
CCOC(=O)Cc1csc(NC(=S)NC(=O)c2ccc(C)cc2)n1,17,15,24,-12,-6,/
Cc1nc2ccc(S(=O)(=O)Nc3cccc(-c4nc5cccnc5s4)c3C)cc2s1,35,-27,5,27,39,/
CCN1CCCC1CN(Cc1cc2ccc(C)cc2[nH]c1=O)C(=S)Nc1ccc(OC)cc1 (stereo not given),-1,0,-9,4,5,/
CC(C(=O)N1CCN(c2ccc(Cl)cc2)CC1)c1ncc(C(F)(F)F)cc1Cl (stereo not given),43*,0,32,6,30,9
COCCN(C(=O)CCN1C(=O)C2CC=CCC2C1=O)c1c(N)n(CC(C)C)c(=O)[nH]c1=O (stereo not given),-10,3,13,9,-4,/
CN(Cc1ccccc1)C(=O)c1ccco1,5,/,-19,-12,-4,/
CCOCCOC(=O)c1ccc(NC(=O)C2COc3ccccc3O2)cc1 (stereo not given),42*,-15,14,26,41,26
CCCCNC(=O)[C@@H]1CC=C[C@@H]2CCN(C3CC3)C(=O)[C@@H]21,2,/,3,1,-1,/
CCCC(=O)Nc1cc(C)c(NC(=O)C23CC4CC(CC(C4)C2)C3)cn1,42*,4,36,19,24,32*
CC(=O)c1cc2c(cc1NS(=O)(=O)c1ccc(F)cc1)OCO2,11,5,1,-9,28,/
COc1cnc(-c2ccccn2)nc1Sc1ccc(F)cc1,41*,2,20,31,41,34*
COc1ccc(CNC(=O)C2CCN(S(=O)(=O)N3CCCCC3)CC2)c(OC)c1,13,-9,4,10,19,/
CN1CCN(C(c2cccc(Cl)c2)c2ccccc2Cl)CC1 (stereo not given),12,23,21,-70,-26,/

# Compound activity: PubChem, several laboratories
